Experimental data published in PubChem BioAssay (NCI).
The panel holds about 83,000 compounds, 20% with a hit somewhere; the sample as a whole holds those more often.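 Interpretation: 100, growth as untreated; towards 0, rising growth inhibition; 0, no net growth; 0 to -100, cell death. Compounds scoring below 10 were considered active.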 Calls of active or inactive are those of the source.

Assays:
Experiment in all cases: NCI-60 one-dose screen, 48 h (100 = growth as untreated, 0 = no growth, -100 = all killed)
Settings in all cases: 10 µM unless noted
NCI-H23 lung = tested on: NCI-H23 lung
NCI-H226 lung = tested on: NCI-H226 lung
NCI-H322M lung = tested on: NCI-H322M lung
HOP-62 NSCLC = tested on: HOP-62 NSCLC
NCI-H460 lung = tested on: NCI-H460 lung
A549/ATCC NSCLC = tested on: A549/ATCC NSCLC
786-0 renal = tested on: 786-0 renal
COLO 205 colon = tested on: COLO 205 colon
DU-145 prostate = tested on: DU-145 prostate
K-562 leukemia = tested on: K-562 leukemia
MALME-3M melanoma = tested on: MALME-3M melanoma
MDA-MB-231 breast = tested on: MDA-MB-231 breast
RXF 393 renal = tested on: RXF 393 renal
SF-268 CNS = tested on: SF-268 CNS
SF-295 CNS = tested on: SF-295 CNS
SF-539 CNS = tested on: SF-539 CNS
UACC-257 melanoma = tested on: UACC-257 melanoma
M14 melanoma = tested on: M14 melanoma
HCT-15 colon = tested on: HCT-15 colon
NCI-H522 lung = tested on: NCI-H522 lung

Measured: growth

Cn1c(=O)c2nc(SCc3ccccc3)n(C)c2n(C)c1=O
inactive: NCI-H23 lung 108% | NCI-H226 lung 102% | NCI-H322M lung 109% | HOP-62 NSCLC 107% | NCI-H460 lung 109% | A549/ATCC NSCLC 99.2% | 786-0 renal 109% | COLO 205 colon 104% | DU-145 prostate 117% | K-562 leukemia 103% | MALME-3M melanoma 143% | MDA-MB-231 breast 97.7% | RXF 393 renal 112% | SF-268 CNS 106% | SF-295 CNS 117% | SF-539 CNS 101% | UACC-257 melanoma 111% | M14 melanoma 107% | HCT-15 colon 98.8%

CCC1=C(c2ccc(OC)cc2)C(C)Oc2cc(OC(C)=O)ccc21 (stereo not given)
inactive: NCI-H23 lung 82% | NCI-H226 lung 83.1% | NCI-H322M lung 116% | HOP-62 NSCLC 99.7% | NCI-H460 lung 93% | NCI-H522 lung 78.8% | 786-0 renal 101% | COLO 205 colon 103% | DU-145 prostate 102% | K-562 leukemia 50.2% | MALME-3M melanoma 98% | MDA-MB-231 breast 90.4% | RXF 393 renal 85.3% | SF-268 CNS 86.9% | SF-295 CNS 99.4% | SF-539 CNS 84.3% | M14 melanoma 83.4% | HCT-15 colon 85.5%

CCOC(=O)c1ccccc1OC(=O)NNc1ccccc1
inactive: NCI-H23 lung 100% | NCI-H226 lung 88.8% | NCI-H322M lung 58% | HOP-62 NSCLC 70.6% | NCI-H460 lung 30.5% | A549/ATCC NSCLC 74.1% | 786-0 renal 44.6% | COLO 205 colon 76.2% | DU-145 prostate 82% | MALME-3M melanoma 82.1% | MDA-MB-231 breast 81.3% | RXF 393 renal 124% | SF-268 CNS 65.6% | SF-295 CNS 49.1% | SF-539 CNS 10.7% | UACC-257 melanoma 85.8% | M14 melanoma 57.3% | HCT-15 colon 46%
active: K-562 leukemia 5.06%

Cn1cnc([N+](=O)[O-])c1S(=O)(=O)Oc1ccc(Cl)cc1
active: COLO 205 colon -90% | MALME-3M melanoma -70.4%
inactive: NCI-H23 lung 96% | NCI-H226 lung 97.8% | NCI-H322M lung 104% | HOP-62 NSCLC 92.3% | NCI-H460 lung 103% | A549/ATCC NSCLC 96% | 786-0 renal 94.4% | DU-145 prostate 81.5% | K-562 leukemia 16.1% | MDA-MB-231 breast 65.4% | RXF 393 renal 81.8% | SF-268 CNS 93% | SF-295 CNS 94.5% | SF-539 CNS 81.4% | UACC-257 melanoma 57% | M14 melanoma 61%

CC(C)C/C(=N\NC(=O)c1ccncc1)c1cc(Cl)ccc1O
active: NCI-H460 lung 8.41% | 786-0 renal -1.16% | K-562 leukemia 9.61% | UACC-257 melanoma 6.11% | M14 melanoma 2.19%
inactive: NCI-H23 lung 23.1% | NCI-H226 lung 50.5% | NCI-H322M lung 13.1% | HOP-62 NSCLC 30.6% | A549/ATCC NSCLC 20.8% | COLO 205 colon 13.9% | DU-145 prostate 23.5% | MALME-3M melanoma 21.7% | MDA-MB-231 breast 36.3% | RXF 393 renal 40.2% | SF-268 CNS 24.9% | SF-295 CNS 19.2% | SF-539 CNS 12% | HCT-15 colon 23%

Clc1ccc(-n2cnc3c(Cl)ncnc32)cc1Cl
inactive: NCI-H23 lung 87% | NCI-H226 lung 102% | NCI-H322M lung 64.8% | HOP-62 NSCLC 83.6% | NCI-H460 lung 101% | A549/ATCC NSCLC 95.5% | 786-0 renal 98.7% | COLO 205 colon 92.2% | DU-145 prostate 76.6% | K-562 leukemia 61.1% | MALME-3M melanoma 85% | MDA-MB-231 breast 87.5% | RXF 393 renal 97.3% | SF-268 CNS 78.3% | SF-295 CNS 119% | SF-539 CNS 104% | UACC-257 melanoma 84.4% | M14 melanoma 48.4% | HCT-15 colon 60.4%

CCCCOc1ccc(C(C)(C)c2ccc(OCCCC)cc2)cc1
inactive: NCI-H23 lung 103% | NCI-H226 lung 104% | NCI-H322M lung 99.1% | HOP-62 NSCLC 102% | NCI-H460 lung 113% | NCI-H522 lung 92.3% | 786-0 renal 91% | COLO 205 colon 121% | DU-145 prostate 107% | MALME-3M melanoma 98.7% | MDA-MB-231 breast 111% | RXF 393 renal 125% | SF-268 CNS 115% | SF-539 CNS 92.1% | M14 melanoma 104% | HCT-15 colon 107%

C=CCCCCCCCCC(=O)[O][Sn]([CH2]CCC)([CH2]CCC)[CH2]CCC
active: NCI-H23 lung -86.2% | NCI-H226 lung -52.7% | NCI-H322M lung -88.7% | HOP-62 NSCLC -94.7% | NCI-H460 lung -83.3% | NCI-H522 lung -53% | 786-0 renal -96% | COLO 205 colon -86% | DU-145 prostate -95.2% | K-562 leukemia -16.8% | MALME-3M melanoma -79.8% | MDA-MB-231 breast -81.7% | RXF 393 renal -97.3% | SF-268 CNS -97.3% | SF-295 CNS -85.4% | SF-539 CNS -84.1% | M14 melanoma -91.1% | HCT-15 colon -73.3%

CC(=O)Oc1ccc(C23c4ccccc4C2(OC(C)=O)c2cc(OC(C)=O)ccc23)cc1 (stereo not given)
inactive: NCI-H23 lung 96.2% | NCI-H226 lung 140% | NCI-H322M lung 107% | HOP-62 NSCLC 53.1% | NCI-H460 lung 88.7% | A549/ATCC NSCLC 97% | 786-0 renal 69.3% | COLO 205 colon 95.5% | DU-145 prostate 103% | K-562 leukemia 63.4% | MALME-3M melanoma 137% | MDA-MB-231 breast 73.9% | RXF 393 renal 93.5% | SF-268 CNS 94.3% | SF-295 CNS 96.9% | SF-539 CNS 100% | UACC-257 melanoma 105% | M14 melanoma 104% | HCT-15 colon 65.8%
